# Screening data: PubChem BioAssay, National Center for Advancing Translational Sciences (NCATS)
# In the library only some 8.7% were active in any assay of this set; here they are far more common.
# Sfp PPTase inh: inhibitors of Bacillus subtilis Sfp phosphopantetheinyl transferase; Biochemical Sfp PPTase activity, qHTS; Potency, µM, inactives show largest response in the series, negative = inhibition, usual class: inhibitors; actives 3.5% (n = 310,000); AID 1490;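 also: the enzyme is Sfp with the accession as filed and its product quenches rhodamine fluorescence; 0% = enzyme reaction without inhibitor and -100% = no enzyme wells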
#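 Reaction rates are the 30-min fluorescence difference (ex 525, em 598 nm) in wells containing 15 nM Sfp, 5 uM rhodamine-CoA and 12.5 uM BHQ-2-YbbR at pH 7.6 with 10 mM MgCl2.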
# JMJD2A Tudor inh: inhibitors of human JMJD2A Tudor domain | O75164 | AlphaScreen JMJD2A-Tudor / H3K4me3 peptide binding | Potency, µM (highest dose often 114 µM), for the others: at the highest dose activity change, negative = inhibition, most hits filed as inhibitors | actives 4.4% (n = 390,000) | AID 504339; also: % is scaled to controls: 0 for no effect and ±100 for the full control effect; nearly all actives have a fitted effect of over 50% in size
# BAZ2B inh: inhibitors of human BAZ2B bromodomain | Q9UIF8 | AlphaScreen BAZ2B-H3K14Ac peptide displacement | Potency, µM (top dose mostly 114 µM), for the others: at the highest dose activity change, negative = inhibition, hits mostly inhibitors | actives 4.4% (n = 360,000); also: % is scaled to controls: 0 for no effect and ±100 for the full control effect; nearly all actives have a fitted effect of over 60% in size
#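 Compounds, titrated to a top concentration of 110 uM, were incubated 30 min at room temperature with preformed BAZ2B/acetyl-K14 H3 peptide complex (50 nM each). Proximity signal was measured by AlphaScreen after 20 min with beads.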
# 12-LOX inh: blocks human arachidonate 12S-lipoxygenase. P18054. purified 12hLO, xylenol orange hydroperoxide absorbance. Potency, µM (highest dose often 108 µM), without a hit: top-dose activity change, negative = inhibition, actives largely listed as inhibitors. actives 1.1% (n = 580,000). AID 1671190; also: % is scaled to controls: 0 for no effect and ±100 for the full control effect
# Target sequence (P18054 whole entry, looked up): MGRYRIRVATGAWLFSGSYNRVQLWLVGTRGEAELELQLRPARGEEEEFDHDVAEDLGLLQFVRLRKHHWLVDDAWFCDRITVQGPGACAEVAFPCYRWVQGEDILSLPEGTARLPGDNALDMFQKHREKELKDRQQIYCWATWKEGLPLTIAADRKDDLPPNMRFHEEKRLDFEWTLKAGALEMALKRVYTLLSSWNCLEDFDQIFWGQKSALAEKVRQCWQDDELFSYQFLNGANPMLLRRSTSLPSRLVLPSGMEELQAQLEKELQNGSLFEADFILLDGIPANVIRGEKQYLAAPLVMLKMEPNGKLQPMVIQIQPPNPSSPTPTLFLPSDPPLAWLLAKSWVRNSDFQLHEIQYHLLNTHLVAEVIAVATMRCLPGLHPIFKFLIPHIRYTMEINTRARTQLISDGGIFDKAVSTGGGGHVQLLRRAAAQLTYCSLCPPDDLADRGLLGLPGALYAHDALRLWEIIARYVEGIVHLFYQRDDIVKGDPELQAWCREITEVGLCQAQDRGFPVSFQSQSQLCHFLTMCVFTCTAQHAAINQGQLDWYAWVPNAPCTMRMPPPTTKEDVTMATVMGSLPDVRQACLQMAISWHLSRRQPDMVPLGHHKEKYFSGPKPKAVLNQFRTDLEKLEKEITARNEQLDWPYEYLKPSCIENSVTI
#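 Purified human 12hLO (150 nM final) in 25 mM Hepes, 0.01% Triton X-100, pH 7.0 was preincubated 15 min at room temperature with compound. Then 40 uM arachidonic acid was added, 30 min. Hydroperoxide was read by Fe-XO absorbance ratio 573/405 nm.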
# HP1b binding inh: inhibitors of HP1-beta chromodomain binding to methylated histone tails; Potency, µM (highest dose often 114 µM), for inactives: top-dose activity change, negative = inhibition, most hits filed as inhibitors; AlphaScreen HP1-beta / biotin-H3K9me3 peptide binding; P83916; AID 540317; actives 0.56% (n = 390,000); also: nearly all actives have a fitted effect of over 70% in size
#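 AlphaScreen: HP1-beta (50 nM) preformed 30 min with biotin-H3(1-18)K9me3 peptide (50 nM) in PBS pH 7.4, 0.01% Tween-20. Compound added for 30 min at RT, then streptavidin donor/nickel chelate acceptor beads (10 ug/mL) for 30 min.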
# G9a block: inhibitors of human histone lysine methyltransferase G9a; Q96KQ7; G9a H3K9 monomethylation, AlphaScreen, 2 h; Potency, µM (titrated, usually from 102 µM), for inactives: at the top dose activity, negative = inhibition, usual class: inhibitors; actives 8.8% (n = 350,000); also: % is scaled to controls: 0 for no effect and ±100 for the full control effect; nearly all actives have a fitted effect of over 75% in size
#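 Signal arises when biotinylated H3K9 peptide, once monomethylated, bridges streptavidin donor and antibody-captured acceptor beads. Enzyme at 20 nM was preincubated 15 min with test compounds; peptide 500 nM and SAM 20 uM then reacted for 2 h.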
# Starred values were filed as active, the others as inactive; u = inconclusive; x = no result given; ! = a repeat was not active; [ ] = dose if it differs, or a comment. Calls follow the shape of the dose curve; as a rule, active = well fitted curve in the direction sought with a large enough effect; inconclusive = small, poorly fitted or top-dose-only effect, or another doubt; inactive = no such curve, though single readings can be large; an effect the other way counts as inactive or inconclusive. Potency is read from the fitted curve at half-maximal effect.
SMILES,Sfp PPTase inh,JMJD2A Tudor inh,BAZ2B inh,12-LOX inh,HP1b binding inh,G9a block
COc1ccccc1OC(=O)COc1c(C)cc(Br)cc1Cl,x,x,x,1%,x,x
Cc1c(Nc2c3c(c(C#N)c4nc5ccccc5n24)CCC3)c(=O)n(-c2ccccc2)n1C,4%,x,-30%,x,x,50µM*
Fc1ccc(NCc2cn3ccccc3n2)cc1,-11%,-34%,50µM*,0%,16%,-37%[59 µM]
O=S(=O)(Nc1cccc2c1CCCC2)c1cccc(F)c1,x,x,x,-11%,x,x
CCCCCCCc1c(C#N)c(N)[nH]c(=S)c1C#N,-3%,-28%,u,u,7%,u
CC(=O)N/C(=C/c1ccccc1)C(=O)N1CCCCC1,8%,-10%,-1%,-2%,19%,50µM*
CCN(CC)C(=O)CSc1ncccc1-c1nc2ccccc2[nH]1,6%,-14%,-12%,-28%,34%,50µM*
c1ccc(OCC2CCNCC2)nc1,-5%,-11%,-20%,-3%,12%,79µM*
Cc1ccc(-c2nc3ccccc3c(=O)n2Cc2ccccc2)cc1,0%,4%,10%,-13%,66%,-1%[59 µM]
COc1ccc(/C=N/n2c(COc3ccccc3)n[nH]c2=S)cc1OC,u,14µM*,-27%,u,u,1.3µM*
CCCCn1nc(C(=O)Oc2ccc3c(C)cc(=O)oc3c2)c2ccccc2c1=O,3%,-13%,-1%,u,45%,2.8µM*
Cc1ccc(Cn2c(/C=C/c3ccco3)nc3ccccc32)cc1,u,-1%,u,16µM*,11%,40µM*
COCCOC1CCN(C(=O)c2ccc(Cc3c(C)noc3C)o2)CC1,x,x,x,36%,x,x
COc1cc(C(=O)Nc2ccc3c(c2)nc(CN2CCC(C)CC2)n3C(C)C)cc(OC)c1OC,x,x,x,-12%,x,x
O=C1CC(c2ccccc2)N(C(=O)CNC(=O)c2cccs2)CCCCCN1 (stereo unspecified),x,x,x,65%,x,x
O=C1Nc2ccccc2OC1CC(=O)N1CCN(c2cccc(C(F)(F)F)c2)CC1 (stereo unspecified),-16%,-24%,-3%,2%,29%,35µM*
COC(=O)c1ccc(NC(=S)NC2CCCCC2C)cc1 (stereo unspecified),10%,-9%,2%,-15%,26%,39%[59 µM]
COc1cccc(N2CC(C(=O)Nc3nnc(SCc4cccnc4)s3)CC2=O)c1 (stereo unspecified),-1%,-19%,-33%,2%,1%,u
CC[C@@]1(C(=O)OC)N[C@H](CN(C)C(=O)COc2ccccc2)[C@@H]2C(=O)N(C)C(=O)[C@@H]21,x,-20%,x,u,25%,x
COc1cc(SC)ccc1C(=O)Nc1nnc(C(F)(F)F)s1,x,x,x,1%,x,x
Cc1nnc(NC(=O)C2(c3ccc(F)cc3)CCC2)s1,x,x,x,4%,x,x
Cc1cccc(-n2nnnc2C(C)(C)NC2CCCCC2)c1,x,x,x,-2%,x,x
COc1ccc(Cl)cc1NC(=O)C1CN(S(C)(=O)=O)CC12CCCCC2 (stereo unspecified),x,x,x,5%,x,x
CC(C)CN1C(=O)c2ccccc2C(C(=O)NCc2ccccn2)C12CCCCC2 (stereo unspecified),x,x,x,50%,x,x
O=C(Cn1c(=O)cc(C(=O)N2CCCC2)c2ccccc21)Nc1ccccc1F,x,x,x,4%,x,x
SMILES,Sfp PPTase inh,JMJD2A Tudor inh,BAZ2B inh,12-LOX inh,HP1b binding inh,G9a block
Nc1cc(Cl)nc(N/N=C/c2c(O)ccc3ccccc23)n1,23%,-12%,2%,5%,18%,-19%[59 µM]
CCOc1ccccc1C1NC(=O)NC(CN2CCN(c3ccccn3)CC2)=C1C(=O)OC (stereo unspecified),x,x,x,-26%,x,x
Cc1cccc(C)c1OCCCCN1CCNCC1,-23%,6.3µM*,u,u,-9%,25µM*
Cc1cccc(CN2C[C@]34C=C[C@H](O3)C(C(=O)N(C)Cc3nnc(C)o3)C4C2=O)c1 (stereo partly specified),x,x,x,10%,x,x
O=C(Cn1c(C(F)(F)F)nc2ccccc21)N1CCCC1,20%,-17%,8%,0%,29%,-8%
NS(=O)(=O)c1ccc(CCNc2nc(CN3CCOCC3)nc3sc4c(c23)CCC4)cc1,-10%,-23%,-30%,u,21%,13µM*
O=C(CCC[C@@H]1[C@H]2CCCN3CCC[C@@H](CN1Cc1cccnc1)[C@@H]23)NCc1cccnc1,x,x,x,77%,x,x
O=C(COC(=O)c1ccc(S(=O)(=O)NCc2ccco2)cc1)Nc1ccc(Cl)cn1,-2%,u,56µM*,u,-31%,50µM*
Cc1cccn2cc(COc3ccccc3C(=O)O)nc12,x,x,x,-45%,x,x
COc1ccc(NC(=S)NCCSc2ccc(Cl)cc2)c(OC)c1,u,-33%,u,u,-21%,13µM*
Cc1nc(N2CCN(S(=O)(=O)c3ccccc3)CC2)c2cc(-c3ccccc3)sc2n1,18%,-11%,-4%,0%,32%,u
CC(=O)[C@@H]1[C@@H](C(=O)c2ccc(C)cc2)[C@]2(C(=O)Nc3ccccc32)[C@H]2C=Cc3cc(F)ccc3N12,4µM*,u,u,8%,-36%,u
O=C(/C=C/c1ccco1)NC(=S)Nc1ccc(C(=O)O)cc1,56µM*,35µM*,32µM*,u,71µM*,10µM*
CCN(CC)C(=O)CSC1=C(C#N)C(c2ccco2)C(C(=O)OCCOC)=C(C)N1 (stereo unspecified),56µM*,79µM*!,u,32%,26%,25µM*
Cc1ccc(C)c(NNC(N)=S)c1,50µM*,-27%,-16%,-29%,6%,35µM*
CCNC(=S)NNC(=O)c1cc(C)on1,56µM*,-19%,8%,18%,38%,32%[12.7 µM]
CCn1c(SCC(=O)N2CCN(c3ccccc3F)CC2)nnc1-c1ccoc1C,3%,50µM*,-30%,u,-26%,u
CN1CCC(N2CCN(C3CN(Cc4cn(Cc5cccc(C(F)(F)F)c5)nn4)S(=O)(=O)C3)CC2)CC1 (stereo unspecified),x,x,x,5.6µM*,x,x
CCC(=O)Nc1cccc(NC(=S)NC(=O)c2cccc(C)c2)c1,-15%,-9%[57.1 µM],-37%,35µM*,u,u
C/C(=N\OCC(=O)OCC(=O)N(Cc1ccccc1)C(C)(C)C)c1ccc2c(c1)OCO2,x,-6%,-22%,-20%,39%,2%
O=C(O)c1ccccc1SCc1cn2cc(Cl)ccc2n1,-22%,-3%,-28%,-8%,25%,-32%
NC(=O)c1ccc(-n2c(CCC(=O)O)ccc2-c2cccs2)cc1,-15%,-26%,-32%,-15%,u,28µM*
NCC(=O)N1Cc2ccccc2CC2(CCN(CC3CCOCC3)C2)C1 (stereo unspecified),x,x,x,45%,x,x
C=CCn1c(SCC(=O)N2c3ccccc3Sc3ccccc32)nnc1-c1ccco1,-16%,-34%,u,22µM*,-7%,u
COc1ccc(Cl)cc1NC(=O)CSC1=NN2CCCC(=O)N=C2S1,17%,-18%,1%,-14%,26%,6%
COc1ccc2nc(NN=C(C)c3ccccn3)cc(C)c2c1,x,45µM*,x,u,u,x
